Measured values as given in PubChem BioAssay (NCATS).
Inconclusive results are not listed. Active and inactive are the calls of the source. Calls follow the shape of the dose curve; as a rule, active = well fitted curve in the direction sought with a large enough effect; inconclusive = small, poorly fitted or top-dose-only effect, or another doubt; inactive = no such curve, though single readings can be large; an effect the other way counts as inactive or inconclusive.

Legend:
[1] = Cell Viability - LYMP2-003 (AID 965); details: LYMP2-003 lymphoblastoid cell viability; series mostly up to 92.2 µM;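 also: cells exposed to compounds for 24 h before reading; nearly all actives have a fitted effect of over 50% in size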
Procedure, shortened: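 qHTS, human lymphoblastoid line, 2500 cells/well, complete medium. 24 h drug, 37 C. ATP-based luminescent readout; Hill-fit AC50.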

[2] = Cell Viability - LYMP2-004 (AID 966); details: LYMP2-004 lymphoblastoid cell viability, qHTS; series mostly up to 92.2 µM; also: nearly all actives have a fitted effect of over 65% in size
Procedure, shortened: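 Cells seeded 2500/well, rested 5 hr at 37 C, dosed across a concentration series, incubated 24 hr at 37 C, then CellTiter-Glo added for 30 min at room temperature and luminescence read. Hill fitting gave AC50.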

[3] = Cell Viability - LYMP2-009 (AID 968); details: LYMP2-009 lymphoblastoid cell viability; series mostly up to 92.2 µM; also: nearly all actives have a fitted effect of over 55% in size
[4] = Cell Viability - LYMP2-011 (AID 969); details: LYMP2-011 lymphoblastoid cells viability; series mostly up to 92.2 µM; also: nearly all actives have a fitted effect of over 60% in size
Procedure, shortened: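 2500 cells/well, 5 hr 37 C; compound added, 24 hr 37 C; CellTiter-Glo 30 min RT; luminescence. qHTS concentration-response, Hill-equation AC50. Tetraoctylammonium bromide positive control.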

[5] = Cell Viability - LYMP2-013 (AID 970); details: LYMP2-013 lymphoblastoid cells viability; series mostly up to 92.2 µM; also: nearly all actives have a fitted effect of over 55% in size
Procedure, shortened: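 qHTS; 2500 lymphoblastoid cells/well; 5 hr 37 C settle; cpd 24 hr 37 C; CellTiter-Glo, 30 min RT; luminescence. AC50 = Hill fit.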

[6] = Cell Viability - LYMP2-015 (AID 971); details: LYMP2-015 lymphoblastoid cell viability; series mostly up to 92.2 µM; also: nearly all actives have a fitted effect of over 55% in size
Procedure, shortened: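 Luminescent ATP read-out (CellTiter-Glo) served as the viability measure after lymphoblastoid cells were exposed to compounds for 24 hours at 37 C. Concentration-response data were fitted with the Hill equation to give AC50.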

[7] = Cell Viability - LYMP2-017 (AID 972); details: LYMP2-017 lymphoblastoid cell viability; series mostly up to 92.2 µM; also: nearly all actives have a fitted effect of over 55% in size
Procedure, shortened: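 2500 cells/well, 5 h 37 C; cpd 24 h 37 C in complete medium; CellTiter-Glo, 30 min RT; luminescence (ATP). AC50 via Hill fit, qHTS.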

[8] = Cell Viability - LYMP2-023 (AID 975); details: LYMP2-023 lymphoblastoid cell viability; series mostly up to 92.2 µM
Procedure, shortened: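 2500 cells/well, 5 hr 37 C; cpd 24 hr 37 C; CellTiter-Glo, 30 min RT; luminescence. qHTS conc-response, Hill fit -> AC50. Pos ctrl tetraoctylammonium bromide.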

[9] = Cell Viability - LYMP2-025 (AID 976); details: LYMP2-025 lymphoblastoid cell viability; series mostly up to 92.2 µM
Procedure, shortened: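 Seed 2500 LYMP2-025 cells/well; 5 hr at 37 C; add compound; 24 hr at 37 C; add CellTiter-Glo; 30 min RT; read luminescence. AC50 from Hill-modelled concentration-response.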

[10] = Cell Viability - LYMP2-002 (AID 977); details: LYMP2-002 lymphoblastoid cell viability, qHTS; series mostly up to 92.2 µM;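 also: compound exposure lasted 24 h at 37 °C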
Procedure, shortened: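 Human lymphoblastoid LYMP2-002 cells, 2500 per well, exposed to compounds for 24 h at 37 C in complete medium; viability read as intracellular ATP by CellTiter-Glo luminescence, AC50 from Hill fits.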

[11] = Cell Viability - LYMP2-006 (AID 978); details: LYMP2-006 lymphoblastoid cell viability, qHTS; series mostly up to 92.2 µM; also: nearly all actives have a fitted effect of over 60% in size
Procedure, shortened: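 In this cytotoxicity screen, the human lymphoblastoid line grew in complete medium with test compounds for 24 hr at 37 C. Cellular ATP served as the viability signal.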

[12] = Cell Viability - LYMP2-007 (AID 979); details: LYMP2-007 lymphoblastoid cell viability; series mostly up to 92.2 µM;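 also: cells exposed to compound for 24 h before reading; nearly all actives have a fitted effect of over 60% in size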
Procedure, shortened: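 Luminescent ATP signal (CellTiter-Glo) serves as the viability read-out after 24 hr compound treatment of lymphoblastoid cells in complete medium at 37 C. Concentration-response data were fitted to the Hill equation to give AC50 values.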

[13] = Cell Viability - LYMP2-008 (AID 980); details: LYMP2-008 lymphoblastoid cell viability, qHTS; series mostly up to 92.2 µM; also: nearly all actives have a fitted effect of over 60% in size
Procedure, shortened: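 qHTS, human lymphoblastoid line, 2500 cells/well; 5 hr preincubation, 24 hr compound, 37 C. CellTiter-Glo ATP luminescence. AC50 via Hill equation. Tetraoctylammonium bromide positive control.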

[14] = Cell Viability - LYMP2-012 (AID 982); details: LYMP2-012 lymphoblastoid cell viability qHTS; series mostly up to 92.2 µM
[15] = Cell Viability - LYMP2-014 (AID 983); details: LYMP2-014 lymphoblastoid cells, viability qHTS; series mostly up to 92.2 µM; also: nearly all actives have a fitted effect of over 50% in size
Procedure, shortened: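 Luminescent ATP signal (CellTiter-Glo, 30 min at room temperature) serves as the viability read-out after 24 hr compound exposure at 37 C. Cells were seeded at 2500 per well and settled 5 hr beforehand.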

[16] = Cell Viability - LYMP2-016 (AID 984); details: LYMP2-016 lymphoblastoid cell viability, qHTS; series mostly up to 92.2 µM; also: nearly all actives have a fitted effect of over 55% in size
Procedure, shortened: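 Concentration-dependent ATP depletion measured in LYMP2-016 lymphoblastoid cells, 24 h, 37 C; luciferase-based luminescent detection; Hill-equation AC50.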

[17] = Cell Viability - LYMP2-018 (AID 985); details: LYMP2-018 lymphoblastoid cells, viability (qHTS); series mostly up to 92.2 µM; also: nearly all actives have a fitted effect of over 50% in size
Procedure, shortened: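 Luminescent ATP signal (CellTiter-Glo, read after 30 min at room temperature) reports viable cells after 24 hr compound treatment at 37 C. Concentration-response data were fitted to the standard Hill equation for AC50.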

[18] = Cell Viability - LYMP2-020 (AID 986); details: series mostly up to 92.2 µM; also: nearly all actives have a fitted effect of over 55% in size
Procedure, shortened: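 Luminescent ATP signal (CellTiter-Glo, 30 min at room temperature) is the read-out after 24 h compound treatment of lymphoblastoid cells at 37 C. AC50 values come from Hill-equation fits across concentrations.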

[19] = Cell Viability - LYMP2-026 (AID 989); details: LYMP2-026 lymphoblastoid cell viability, qHTS; series mostly up to 92.2 µM; also: nearly all actives have a fitted effect of over 50% in size
Procedure, shortened: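 Luminescent ATP signal (CellTiter-Glo, 30 min room temperature) measures viable lymphoblastoid cells after 24 hr compound treatment at 37 C. Decreased ATP reflects acute toxicity; AC50 values come from Hill-equation modeling.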

[20] = Cell Viability - LYMP1-002 - Assay at 24 hr (AID 993); details: LYMP1-002 lymphoblastoid cells viability; series mostly up to 92.2 µM
Procedure, shortened: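 Cells plated 2500/well, 5 hr 37 C; compounds added, 24 hr 37 C; CellTiter-Glo added, 30 min RT; luminescence read. Tetraoctylammonium bromide positive control. Hill-equation AC50.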

Measured: outcome

C[C@@H]1C[C@H]2[C@@H]3CCC4=CC(=O)C=C[C@]4(C)[C@@]3(F)[C@@H](O)C[C@]2(C)[C@@]1(O)C(=O)CO
inactive: all assays above
